# In the supplement of paper PMC6853941:
# Test system: MCF10A
# Test: perturbation Mahalanobis distance of morphological profile vs DMSO controls (Mahalanobis distance (SD units)); higher = stronger morphological change, active = 7 or more
# Settings: screen batch: Batch1_Mahalanobis_Distance; 72 h
# Method: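 MCF10A cells were seeded onto drugs dispensed acoustically into 384-well plates, using one dose per drug chosen from its human peak plasma concentration, and incubated for 72 h at 37 °C. Cells were stained for DNA, tubulin and mitochondria and imaged; 78 CellProfiler features were extracted, plate-normalised and compared with DMSO wells.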
row,Structure (SMILES),perturbation Mahalanobis distance
1,CCCCNc1cc(C(=O)O)cc(S(N)(=O)=O)c1Oc1ccccc1 [Bumetanide] (1 µM),3.62 (inactive)
2,COc1cc(C(=O)NS(=O)(=O)c2ccccc2C)ccc1Cc1cn(C)c2ccc(NC(=O)OC3CCCC3)cc12 [Zafirlukast] (0.26 µM),2.19 (inactive)
3,COc1ccc2c3c1O[C@H]1C[C@@H](O)C=C[C@@]31CCN(C)C2 [Galantamine] (20 µM),2.14 (inactive)
4,CC[N+](C)(CC)CCOC(=O)C(O)(c1ccccc1)C1CCCCC1 (stereo not given) [Oxyphenonium Bromide] (0.07 µM),2.2 (inactive)
5,CN1CCN(CCCN2c3ccccc3Sc3ccc(C(F)(F)F)cc32)CC1 [Trifluoperazine] (0.12 µM),1.97 (inactive)
6,CC(C)N=C(N)/N=C(\N)Nc1ccc(Cl)cc1 [Proguanil] (3 µM),2.24 (inactive)
7,C=CC[C@@H]1/C=C(\C)C[C@H](C)C[C@H](OC)[C@H]2O[C@@](O)(C(=O)C(=O)N3CCCC[C@H]3C(=O)O[C@H](/C(C)=C/[C@@H]3CC[C@@H](O)[C@H](OC)C3)[C@H](C)[C@@H](O)CC1=O)[C@H](C)C[C@@H]2OC [Tacrolimus] (0.09 µM),2.64 (inactive)
8,C[N+](C)(C)CCOC(=O)CCC(=O)OCC[N+](C)(C)C [Succinylcholine Chloride] (12.65 µM),2.23 (inactive)
9,OC(CCCN1CCCCC1)(c1ccccc1)c1ccccc1 [Diphenidol] (2.6 µM),2.49 (inactive)
10,CNS(=O)(=O)Cc1ccc2[nH]cc(CCN(C)C)c2c1 [Sumatriptan] (1 µM),1.95 (inactive)
11,CO[C@H]1CC2CC[C@@H](C)[C@@](O)(O2)C(=O)C(=O)N2CCCC[C@H]2C(=O)O[C@H]([C@H](C)C[C@@H]2CC[C@@H](OCCO)[C@H](OC)C2)CC(=O)[C@H](C)/C=C(\C)[C@@H](O)[C@@H](OC)C(=O)[C@H](C)C[C@H](C)/C=C/C=C/C=C/1C [Everolimus] (0.95 µM),5.37 (inactive)
12,NS(=O)(=O)Cc1noc2ccccc12 [Zonisamide] (141.4 µM),2.42 (inactive)
13,Nc1ccc(O)c(C(=O)O)c1 [Mesalazine] (39.2 µM),3.41 (inactive)
14,NNc1nncc2ccccc12 [Hydralazine] (15.6 µM),4.07 (inactive)
15,CNC(=O)c1cc(Oc2ccc(NC(=O)Nc3ccc(Cl)c(C(F)(F)F)c3)cc2)ccn1 [Sorafenib] (10.76 µM),2.94 (inactive)
16,CCS(=O)(=O)CCn1c([N+](=O)[O-])cnc1C [Tinidazole] (192.9 µM),2.45 (inactive)
17,O=C1CCC(N2C(=O)c3ccccc3C2=O)C(=O)N1 (stereo not given) [Thalidomide] (19.4 µM),2.34 (inactive)
18,Nc1ccn([C@H]2CC[C@@H](CO)O2)c(=O)n1 [Zalcitabine] (2.4 µM),2.44 (inactive)
19,CCCCc1oc2ccc(NS(C)(=O)=O)cc2c1C(=O)c1ccc(OCCCN(CCCC)CCCC)cc1 [Dronedarone] (1.3 µM),3.58 (inactive)
20,CCCN[C@H]1CCc2nc(N)sc2C1 [Pramipexole] (0.15 µM),2.79 (inactive)

# Same assay, conditions: screen batch: Batch2_Mahalanobis_Distance; 72 h
row,Structure (SMILES),perturbation Mahalanobis distance
1,CCCCNc1cc(C(=O)O)cc(S(N)(=O)=O)c1Oc1ccccc1 [Bumetanide] (1 µM),2.57 (inactive)
2,COc1cc(C(=O)NS(=O)(=O)c2ccccc2C)ccc1Cc1cn(C)c2ccc(NC(=O)OC3CCCC3)cc12 [Zafirlukast] (0.26 µM),1.99 (inactive)
3,COc1ccc2c3c1O[C@H]1C[C@@H](O)C=C[C@@]31CCN(C)C2 [Galantamine] (20 µM),2.43 (inactive)
4,CC[N+](C)(CC)CCOC(=O)C(O)(c1ccccc1)C1CCCCC1 (stereo not given) [Oxyphenonium Bromide] (0.07 µM),2.44 (inactive)
5,CN1CCN(CCCN2c3ccccc3Sc3ccc(C(F)(F)F)cc32)CC1 [Trifluoperazine] (0.12 µM),3.67 (inactive)
6,CC(C)N=C(N)/N=C(\N)Nc1ccc(Cl)cc1 [Proguanil] (3 µM),3.24 (inactive)
7,C=CC[C@@H]1/C=C(\C)C[C@H](C)C[C@H](OC)[C@H]2O[C@@](O)(C(=O)C(=O)N3CCCC[C@H]3C(=O)O[C@H](/C(C)=C/[C@@H]3CC[C@@H](O)[C@H](OC)C3)[C@H](C)[C@@H](O)CC1=O)[C@H](C)C[C@@H]2OC [Tacrolimus] (0.09 µM),2.28 (inactive)
8,C[N+](C)(C)CCOC(=O)CCC(=O)OCC[N+](C)(C)C [Succinylcholine Chloride] (12.65 µM),2.84 (inactive)
9,OC(CCCN1CCCCC1)(c1ccccc1)c1ccccc1 [Diphenidol] (2.6 µM),3.04 (inactive)
10,CNS(=O)(=O)Cc1ccc2[nH]cc(CCN(C)C)c2c1 [Sumatriptan] (1 µM),3.35 (inactive)
11,CO[C@H]1CC2CC[C@@H](C)[C@@](O)(O2)C(=O)C(=O)N2CCCC[C@H]2C(=O)O[C@H]([C@H](C)C[C@@H]2CC[C@@H](OCCO)[C@H](OC)C2)CC(=O)[C@H](C)/C=C(\C)[C@@H](O)[C@@H](OC)C(=O)[C@H](C)C[C@H](C)/C=C/C=C/C=C/1C [Everolimus] (0.95 µM),9.89 (active)
12,NS(=O)(=O)Cc1noc2ccccc12 [Zonisamide] (141.4 µM),2.95 (inactive)
13,Nc1ccc(O)c(C(=O)O)c1 [Mesalazine] (39.2 µM),2.94 (inactive)
14,NNc1nncc2ccccc12 [Hydralazine] (15.6 µM),3.91 (inactive)
15,CNC(=O)c1cc(Oc2ccc(NC(=O)Nc3ccc(Cl)c(C(F)(F)F)c3)cc2)ccn1 [Sorafenib] (10.76 µM),2.6 (inactive)
16,CCS(=O)(=O)CCn1c([N+](=O)[O-])cnc1C [Tinidazole] (192.9 µM),2.69 (inactive)
17,O=C1CCC(N2C(=O)c3ccccc3C2=O)C(=O)N1 (stereo not given) [Thalidomide] (19.4 µM),2.83 (inactive)
18,Nc1ccn([C@H]2CC[C@@H](CO)O2)c(=O)n1 [Zalcitabine] (2.4 µM),3.2 (inactive)
19,CCCCc1oc2ccc(NS(C)(=O)=O)cc2c1C(=O)c1ccc(OCCCN(CCCC)CCCC)cc1 [Dronedarone] (1.3 µM),2.07 (inactive)
20,CCCN[C@H]1CCc2nc(N)sc2C1 [Pramipexole] (0.15 µM),2.65 (inactive)
